Screens deposited in PubChem by National Center for Advancing Translational Sciences (NCATS).
HT1080 IDH1KD tx – HT-1080 IDH1 knockdown cell toxicity (counter line). 2% of 360,000 active. HT-1080 IDH1 knockdown viability, ATP luminescence, 48 h. Potency, µM (doses to about 46.1 µM), hits mostly cytotoxic. AID 686971
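Viability of IDH1-knockdown HT-1080 fibrosarcoma cells was assessed by CellTiter-Glo after 48 h at 37 °C with titrated compound; concentration-effect curves were classified by fit quality and response size.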
uPA surface inh – blocks generation of uPA at the cell surface; 0.31% of 330,000 active; AID 540303; cell surface uPA generation assay, qHTS; Potency, µM (top dose mostly 38.3 µM), actives largely listed as inhibitors; active = well fitted inhibition curve with a large enough effect; inconclusive = small, poorly fitted or top-dose-only effect; inactive = no such curve, though single readings can be large or run the other way; tested in mouse RAW 264.7 cells; note: nearly all actives have a fitted effect of over 55% in size
IL1B secr inh – blocks inflammasome-driven IL-1 beta release; AID 743279; 4.7% of 360,000 active; THP-1 LPS/ATP IL-1B secretion, AlphaLISA, 16 h; active compounds read low; activity change, % at 57.5 µM; in the data active = activity change below about -50%; inconclusive = mostly about -30% to -49%
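THP-1 cells pretreated 1 hr with compounds (up to 57.5 uM final), then stimulated with LPS (250 ng/mL final) plus ATP (1.25 mM final); secreted IL-1B measured by AlphaLISA after 16 hr, decreased signal indicating inhibition.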
TDP1 cell noCPT – qHTS for Inhibitors of human tyrosyl-DNA phosphodiesterase 1 (TDP1): qHTS in cells in absence of CPT; DT40 Tdp1-/- hTDP1 cells, no CPT, ATP luminescence, 48 h; Potency, µM (top dose mostly 46.2 µM), hits mostly inhibitors; 15% of 420,000 active; AID 686978, 2013; note: nearly all actives have a fitted effect of over 55% in size
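Chicken DT40 Tdp1-/- cells stably complemented with human TDP1 were seeded at 400 cells/well with DMSO in place of 20 nM camptothecin. After compound pinning, cells grew at least 48 hr at 37 °C; viability read by CellTiter-Glo luminescence.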
HT1080-NT tox – kills 2HG-producing HT-1080-NT fibrosarcoma cells; HT-1080-NT fibrosarcoma viability, CellTiter-Glo ATP luminescence, 48 h; Potency, µM (highest dose often 46.1 µM), actives largely listed as cytotoxic; 1.6% of 360,000 active;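 note: NT is the 2HG producing partner of a matched IDH1 knockdown line; nearly all actives have a fitted effect of over 55% in size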
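Luminescent CellTiter-Glo readout after 48 hours of compound exposure at 37 degrees C defined viability of HT-1080-NT cells. Activity was normalized to DMSO wells and cell-free media wells; concentration-response curves were fitted and assigned curve classes.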
TDP1 cell CPT – DT40-hTDP1 cell growth loss with CPT; Potency, µM (titrated, usually from 46.2 µM), most hits filed as inhibitors; 12% of 420,000 active; AID 686979; chicken DT40 Tdp1-/-;hTDP1 cells + 20 nM CPT, ATP luminescence, 48 h; note: nearly all actives have a fitted effect of over 55% in size
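Chicken DT40 Tdp1-/- cells complemented with human TDP1, 400 cells/well, exposed to compounds plus 20 nM camptothecin for at least 48 h at 37 C; viability read as ATP content by CellTiter-Glo luminescence.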
Of the large screens only hits and unclear results are named; the others gave an inactive call. Compounds with a hit are over-represented: about 19% of the library has one in this group of screens. Unless noted, calls come from the whole dose curve; as a rule, active = well fitted curve in the direction sought with a large enough effect; inconclusive = small, poorly fitted or top-dose-only effect, or another doubt; inactive = no such curve, though single readings can be large; an effect the other way counts as inactive or inconclusive.

O=C(COC(=O)c1ccccc1N1C(=O)C2C3CCC(C3)C2C1=O)c1ccccc1 (configuration not stated)	none
C[C@@H](NC(=O)c1nc[nH]c1C(=O)NCC(=O)OCc1ccccc1)c1ccccc1	none
CCc1nc2c(OCCC3CCCCC3)cccn2c1N(C)C(=O)c1ccc(OC)cc1	HT1080 IDH1KD tx inconclusive, IL1B secr inh -56, TDP1 cell noCPT 21µM, HT1080-NT tox inconclusive, TDP1 cell CPT inconclusive (no result: uPA surface inh)
Cc1ccc2nc(Cl)c(C3CC(c4ccco4)=NN3C(=O)CCCC(=O)O)cc2c1 (configuration not stated)	none
COc1ccc(NC(=O)C2CC2(Cl)Cl)cc1S(=O)(=O)N1CCCCC1 (configuration not stated)	TDP1 cell noCPT inconclusive, TDP1 cell CPT inconclusive (no result: uPA surface inh)
O=C1CSC(=S)N1/N=C/c1ccc(O)c(O)c1O	TDP1 cell noCPT inconclusive, TDP1 cell CPT 26µM
CCc1oc(C(=O)O)cc1CN(CC)CC	none
CCCOc1cccc(C(=O)NCCNC(=O)c2ccc(C)nc2)c1	none
Cc1ccc(S(=O)(=O)N2C[C@H]3C(=O)C[C@@H](c4ccccc4F)N(S(=O)(=O)c4ccc(C)cc4)[C@H]3C[C@H]2c2ccccc2)cc1	TDP1 cell noCPT inconclusive, TDP1 cell CPT inconclusive (no result: uPA surface inh)
Cc1cc(C)n(CCCNC(=O)C2CC(=O)N(Cc3ccccc3)C2)n1 (configuration not stated)	none
COc1ccc(CCC(=O)Nc2cccc(S(=O)(=O)N(C)C)c2)cc1OC	none
O=C(NCC1Cc2cc(-c3cnc4ccccc4c3)cc(F)c2O1)c1cnsn1 (configuration not stated)	TDP1 cell CPT inconclusive (no result: HT1080 IDH1KD tx, uPA surface inh, IL1B secr inh, HT1080-NT tox)
CC(=O)Nc1ccc(NC(=O)C2(C)Cc3c(-c4cccc(C(F)(F)F)c4)ccnc3O2)cc1 (configuration not stated)	TDP1 cell noCPT inconclusive, TDP1 cell CPT inconclusive (no result: uPA surface inh)
O=C(NCCCN1CCOCC1)c1sc2cc([N+](=O)[O-])ccc2c1Cl	TDP1 cell noCPT inconclusive
O=C(/C=C/c1ccccc1)Nc1ccc(CN2CCOCC2)cc1	TDP1 cell noCPT inconclusive, TDP1 cell CPT inconclusive
COc1ccc(C(=O)N2CCC(C(=O)Nc3ccc4c(c3)OCO4)CC2)cc1	none
CC(=O)c1cccc(NC(=O)c2nc(-c3ccccc3)oc2C)c1	TDP1 cell noCPT 15µM, TDP1 cell CPT inconclusive
Cc1cccc(NC(=O)N2CC=C(c3c[nH]c4ccccc34)CC2)c1C	TDP1 cell noCPT 23µM, TDP1 cell CPT 16µM (no result: HT1080 IDH1KD tx, uPA surface inh, IL1B secr inh, HT1080-NT tox)
Cc1ccc(Nc2nc(C)nc3c2oc2ccccc23)cc1	TDP1 cell noCPT inconclusive, TDP1 cell CPT inconclusive (no result: IL1B secr inh)
Cc1ccc(NC(=O)c2ccc(C(C)(C)C)cc2)cc1-n1cnnn1	TDP1 cell noCPT 29µM, TDP1 cell CPT inconclusive
CC(=O)Nc1ccccc1N(CC(O)Cn1c2ccccc2c2ccccc21)S(=O)(=O)c1ccc(C)cc1 (configuration not stated)	HT1080 IDH1KD tx 15µM, IL1B secr inh inconclusive, TDP1 cell noCPT 18µM, HT1080-NT tox inconclusive, TDP1 cell CPT inconclusive
O=C(/C=C/c1cccc([N+](=O)[O-])c1)Nc1cc(C(=O)O)cc(C(=O)O)c1	TDP1 cell noCPT inconclusive, TDP1 cell CPT inconclusive
C=CCn1c(SCC(=O)c2cccs2)nc2sc(C)cc2c1=O	HT1080 IDH1KD tx inconclusive, TDP1 cell noCPT 21µM, TDP1 cell CPT inconclusive
CC(C)CC1NC(=O)c2cc3ccccc3cc2-n2c1nc1ccc(Cl)cc1c2=O (configuration not stated)	TDP1 cell noCPT inconclusive, TDP1 cell CPT inconclusive (no result: uPA surface inh)
COc1cc(S(=O)(=O)N2CCOCC2)ccc1NC(=O)COC(=O)c1cc(OC)c(OC)c(OC)c1	TDP1 cell noCPT inconclusive
O=C(NN=Cc1c(O)ccc2ccccc12)c1ccc2c(c1)OCO2	HT1080 IDH1KD tx 5.17µM, uPA surface inh 8.91µM, TDP1 cell noCPT 2.59µM, HT1080-NT tox 5.8µM, TDP1 cell CPT 5.8µM
COCCNC(=O)c1cc(-c2ccc(-c3ccccc3)cc2)nc2ccccc12	HT1080 IDH1KD tx inconclusive, IL1B secr inh -66, TDP1 cell noCPT 5.2µM, HT1080-NT tox inconclusive, TDP1 cell CPT 12µM
Cc1ccc2cc(CN(CCN(C)C)C(=O)Nc3ccc(Cl)cc3)c(=O)[nH]c2c1	TDP1 cell noCPT 16µM, HT1080-NT tox inconclusive, TDP1 cell CPT inconclusive (no result: uPA surface inh, IL1B secr inh)
COC(=O)c1ccc(NC(=O)C2CCN(C(=O)c3cc(OC)c(OC)c(OC)c3)CC2)cc1	TDP1 cell noCPT inconclusive, TDP1 cell CPT inconclusive
